Screening data as filed in PubChem BioAssay.
Hits are enriched below; roughly 2.3% of the tested compounds scored in any of these assays.
Pf Dd2 growth – P. falciparum Dd2 growth inhibition; activity change, % at 10 µM; hit rate 2.3% among 94,000; SYBR Green, 72 h; hits give low values; in the data active = activity change below about -80%
C diff HTS – blocks growth of Clostridium difficile | Clostridium difficile clinical isolate growth, OD600, 24 h; hits give low values | hit rate 0.25% among 86,000 | growth activity, negative = inhibition, % at 16 µg/mL (by protocol);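 active = mean growth activity at or below -80% and every replicate also at or below -80%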;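 also: 0% = DMSO wells and -100% = levofloxacin 16 µg/mL wells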
An asterisk follows results filed as active; · = no result shown; ! = not active in a repeat.

SMILES	Pf Dd2 growth	C diff HTS
Cc1noc(C)c1NC(=O)N(C)C[C@@H]1Oc2c(NC(=O)C3CC3)cccc2C(=O)N([C@@H](C)CO)C[C@@H]1C	5.7	-3.1
Cc1ccc(S(=O)(=O)N(C)C[C@@H]2Oc3ccc(NS(=O)(=O)c4ccccc4)cc3CC(=O)N([C@H](C)CO)C[C@@H]2C)cc1	-33.2	1.6
C[C@@H]1CN([C@@H](C)CO)C(=O)Cc2cc(NC(=O)Cc3ccccc3)ccc2O[C@H]1CN(C)Cc1ccc(C(=O)Nc2ccccc2N)cc1	-16.1	10.0
Cc1ccc(S(=O)(=O)Nc2ccc3c(c2)C(=O)N([C@@H](C)CO)C[C@@H](C)[C@@H](CN(C)CC2CCCCC2)OCCCC[C@@H](C)O3)cc1	-67.7	-12.7
C[C@@H]1CN([C@@H](C)CO)C(=O)c2cc(NC(=O)C3CCCCC3)ccc2O[C@@H](C)CCCCO[C@@H]1CN(C)C(=O)Nc1cccc2ccccc12	-89.2*	4.4
CCCNC(=O)Nc1ccc2c(c1)C(=O)N(C)C[C@H](OC)[C@@H](C)CN(S(C)(=O)=O)[C@@H](C)CO2	26.9	1.7
CCCNC(=O)[C@@H]1[C@@H](CO)[C@@H]2Cn3c(ccc(C4=CCCC4)c3=O)[C@H]1N2CCC(F)(F)F	15.7	-4.9
COc1ccc(S(=O)(=O)N(C)C[C@H]2OCCCC[C@@H](C)Oc3ccc(NC(=O)Nc4ccc(C(F)(F)F)cc4)cc3C(=O)N([C@@H](C)CO)C[C@@H]2C)cc1	-84.7*	2.0
COc1ccc(-c2cnc3c(c2)C(=O)N([C@H](C)CO)C[C@@H](C)[C@H](CN(C)S(C)(=O)=O)O3)cc1	-15.3	-3.1
COc1ccc2c3c(n(C)c2c1)[C@@H](CO)N(C(C)=O)CC31CCN(C(=O)NC(C)C)CC1	5.2	-5.7
C[C@H](CO)N1C[C@H](C)[C@@H](CN(C)C(=O)Nc2ccccc2)OCCCC[C@H](C)Oc2ccc(NC(=O)CCC(F)(F)F)cc2C1=O	·	-2.4
O=C(NC1CCCC1)N1CCCCN2[C@@H](CO)[C@@H](c3ccc(/C=C/c4ccccc4)cc3)[C@@H]2C1	-49.8	43.9
Cc1ccc(-c2ccc(C3[C@@H]4CN(Cc5cccc(F)c5)C[C@H]3N4)cc2)cc1 (some centres not stated)	-46.8	-93.8*
C[C@@H]1CCCCO[C@H](CN(C)C(=O)Nc2ccccc2)[C@@H](C)CN([C@@H](C)CO)C(=O)c2cc(NS(=O)(=O)c3ccc(Cl)cc3)ccc2O1	-89.5*	4.3
CCCN(C)C[C@@H]1Oc2ncc(C#CC3CC3)cc2C(=O)N([C@@H](C)CO)C[C@@H]1C	-74.0	7.0
Cc1ccccc1S(=O)(=O)N1C[C@@H]2N[C@H](C1)C2c1ccc(-c2ccc(C#N)cc2)cc1 (some centres not stated)	-83.8*!	8.4
C[C@@H]1CN([C@@H](C)CO)C(=O)Cc2cc(NS(=O)(=O)c3ccc(F)cc3)ccc2O[C@H]1CN(C)C	24.0	-7.5
CO[C@H]1CN(C)C(=O)c2ccc(NC(=O)c3cc(C)on3)cc2OC[C@H](C)N(CC2CC2)C[C@H]1C	1.4	·
Cn1cnc(S(=O)(=O)N[C@H]2CC[C@@H](CC(=O)Nc3ccccc3)O[C@@H]2CO)c1	·	-0.9
CO[C@H]1CN(C)C(=O)c2ccc(NC(=O)Nc3ccccc3)cc2OC[C@H](C)N(C(C)=O)C[C@@H]1C	-5.6	0.0
C[C@H]1CN([C@@H](C)CO)C(=O)c2c(c3ccccc3n2C)-c2ccccc2CO[C@H]1CN(C)C(=O)Nc1cccc(C(F)(F)F)c1	-68.5	12.5
COc1ccc2c3c([nH]c2c1)[C@@H](CO)N(Cc1cccc(Cl)c1)CC31CN(C(C)=O)C1	-88.6*	7.7
c1cncc(-c2ccc(C3[C@@H]4CN(Cc5ccc6c(c5)OCO6)C[C@H]3N4)cc2)c1 (some centres not stated)	-37.4	-4.1
COc1ccc2c3c(n(C)c2c1)[C@@H](CO)N(C(=O)C1CCCCC1)CC31CCN(C(=O)Nc2cccc(F)c2)CC1	30.2	·
CC(C)NC(=O)Nc1cccc2c1O[C@@H](CN(C)CC1CCCCC1)[C@H](C)CN([C@@H](C)CO)C2=O	-80.7*	-1.4
SMILES	Pf Dd2 growth	C diff HTS
COc1ccc(S(=O)(=O)Nc2ccc3c(c2)C(=O)N([C@@H](C)CO)C[C@@H](C)[C@@H](CN(C)C(=O)Nc2cccc4ccccc24)OCCCC[C@H](C)O3)cc1	-88.5*	·
C[C@@H]1CN([C@@H](C)CO)C(=O)Cc2cc(NC(=O)Nc3ccccc3)ccc2O[C@@H]1CN(C)Cc1ccc(C(=O)Nc2ccccc2N)cc1	-79.8	-6.0
O=C(Nc1ccccc1F)N[C@@H]1CC[C@H](CC(=O)N2CCCCC2)O[C@@H]1CO	-4.9	·
C[C@H](CO)N1C[C@H](C)[C@@H](CN(C)C(=O)C2CCC2)Oc2cc(Br)ccc2S1(=O)=O	20.7	·
Cc1ccc(S(=O)(=O)N(C)C[C@@H]2OCCCC[C@@H](C)Oc3ccc(NC(=O)c4ccccc4)cc3C(=O)N([C@@H](C)CO)C[C@@H]2C)cc1	-79.9	·
O=S(=O)(c1ccc(F)cc1)N1C[C@@H]2N[C@H](C1)C2c1ccc(-c2ccc(F)cc2)cc1 (some centres not stated)	-88.5*!	9.5
